TDP1 cell CPT = growth inhibition of DT40 Tdp1-/-;hTDP1 cells with camptothecin (screen for TDP1 inhibitors); Potency, µM (titrated, usually from 46.2 µM), without a hit: at the top dose activity change, negative = growth inhibition, hits mostly inhibitors; actives 12% (n = 420,000); chicken DT40 Tdp1-/-;hTDP1 cells + 20 nM CPT, ATP luminescence, 48 h; AID 686979; further: potency means the concentration at half of the fitted maximal effect; nearly all actives have a fitted effect of over 55% in size
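Cell growth measured by CellTiter-Glo luminescence after a minimum 48 h, 37 C compound exposure with 20 nM CPT in Tdp1-knockout DT40 cells stably expressing hTDP1, seeded 400/well; qHTS titration format.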
TDP1 cell noCPT = qHTS for Inhibitors of human tyrosyl-DNA phosphodiesterase 1 (TDP1): qHTS in cells in absence of CPT; actives 15% (n = 420,000); DT40 Tdp1-/- hTDP1 cells, no CPT, ATP luminescence, 48 h; Potency, µM (top dose mostly 46.2 µM), for the others: top-dose activity change, negative = growth inhibition, usual class: inhibitors; further: potency means the concentration at half of the fitted maximal effect; nearly all actives have a fitted effect of over 55% in size
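Luminescent ATP content (CellTiter-Glo) served as the growth readout. Knockout chicken DT40 cells expressing human TDP1 were exposed to compounds without camptothecin for a minimum 48 hr at 37 °C.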
HT1080 IDH1KD tx = toxicity to HT-1080 IDH1 knockdown cells (counter line). HT-1080 IDH1 knockdown viability, ATP luminescence, 48 h. Potency, µM (series often up to 46.1 µM), without a hit: at the highest dose activity, negative = toxicity, most hits filed as cytotoxic. actives 2% (n = 360,000). AID 686971;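 further: potency means the concentration at half of the fitted maximal effect; 0% = DMSO wells and -100% = cell-free medium wells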
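Luminescent ATP read-out (CellTiter-Glo, 10 min at room temperature) after 48 h compound exposure at 37 °C gave viability of IDH1-knockdown HT-1080 cells. Activity was normalised to DMSO and cell-free wells, then fitted as concentration-response curves.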
HT1080-NT tox = kills 2HG-producing HT-1080-NT fibrosarcoma cells; HT-1080-NT fibrosarcoma viability, CellTiter-Glo ATP luminescence, 48 h; Potency, µM (titrated, usually from 46.1 µM), for the others: at the highest dose activity, negative = less viability, actives largely listed as cytotoxic; actives 1.6% (n = 360,000);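 further: NT is the 2HG producing partner of a matched IDH1 knockdown line; potency means the concentration at half of the fitted maximal effect; 0% = DMSO-treated cells and -100% = media-only wells without cells; nearly all actives have a fitted effect of over 55% in size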
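Read-out is CellTiter-Glo luminescence after 10 minutes at room temperature, following 48 hours' compound treatment of HT-1080-NT cells (750 cells/well, RPMI, 5% FBS, 37 degrees C).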
IL-1B inflam inh = inhibitors of inflammasome signaling (IL-1 beta secretion). THP-1 LPS/ATP IL-1B secretion, AlphaLISA, 16 h; stronger effect = lower value. actives 4.7% (n = 360,000). AID 743279. activity change, % at 57.5 µM; in the data active means activity change below about -50%; inconclusive means mostly about -30% to -49%
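Secreted IL-1B measured by AlphaLISA bead assay after 16 h compound exposure of THP-1 cells; compounds (final up to 57.5 uM) added 1 h before LPS (250 ng/mL) and ATP (1.25 mM) stimulation; lower signal means less secretion.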
ELG1 repair inh = inhibitors of ELG1-dependent DNA repair in HEK293T cells. HEK293T ELG1-luciferase reporter, luminescence, 16 h; DNA damage induced by 5-fluorouridine. Potency, µM (titrated, usually from 46.1 µM), inactives show top-dose activity change, negative = inhibition, most hits filed as inhibitors. actives 2.3% (n = 330,000); further: potency means the concentration at half of the fitted maximal effect; nearly all actives have a fitted effect of over 55% in size
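HEK293T cells expressing luciferase-tagged ELG1 (2,000/well) received 5-Fluorouridine plus compound or DMSO for 16 hr at 37 °C. Luciferase was read by ONE-Glo luminescence after 30 min at room temperature.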
* hit, by the source's call; ? = inconclusive; . = no result given. Shown are actives, neighbours in structure and some others; about 19% of the full set was active somewhere. Unless noted, the call rests on the fitted dose curve; in most records, active means well fitted curve in the direction sought with a large enough effect; inconclusive means small, poorly fitted or top-dose-only effect, or another doubt; inactive means no such curve, though single readings can be large; an effect the other way counts as inactive or inconclusive. Unless noted, on the % scale 0 is the no-effect control and ±100 the full control effect.

SMILES	TDP1 cell CPT	TDP1 cell noCPT	HT1080 IDH1KD tx	HT1080-NT tox	IL-1B inflam inh	ELG1 repair inh
COc1ccccc1-c1ccc2c(c1)C(C)(Cc1ccc(Cl)c(Cl)c1)C(=O)N2 (configuration not stated)	21µM*	?	23µM*	?	-13	.
COc1ccc(CCNC(=O)Cn2nc(C)c3c(C)n(-c4ccc(C)cc4)nc3c2=O)c(OC)c1	16µM*	?	.	.	.	.
CC(=O)c1cccc(Nc2cc(C)nc3c(C)cccc23)c1	-26%	?	-29%	-8%	-75*	11%
Cc1ccc(S(=O)(=O)Nc2ccc(-c3ccc4nncn4n3)cc2)cc1	-20%	?	-11%	-13%	13	?
COc1ccc(Oc2ncc3nc(C)c(=O)n(Cc4ccc(F)cc4)c3n2)cc1	?	21µM*	.	.	.	.
C/C(=N\NC(N)=S)c1ccc(Cl)s1	5.2µM*	4.6µM*	-10%	0%	-79*	?
CC(C)c1nc2sc3c(N4CCCCC4)ncnc3c2c2c1CCCC2	6%	-3%	.	.	.	.
N#C/C(=C/c1cn(-c2ccccc2)nc1-c1cccc(OCc2ccccc2)c1)C(=O)NCCCn1ccnc1	?	?	?	-28%	-75*	13µM*
COCCn1c(C)cc(O)c(C(c2ccccc2)N2CCN(CCO)CC2)c1=O (configuration not stated)	-2%	-7%	.	.	.	.
FC(F)(F)c1ccc(CN2C[C@@H]3C(c4ccccc4)C4(c5cccnc5)CC3(C4)[C@H]2c2ccccc2)cc1 (some centres not stated)	?	?	2%	2%	7	-3%
Cc1ccc(C(=O)N2CCN(CCNC(=O)C(=O)Nc3ccc(Cl)cc3)CC2)cc1	?	?	3%	7%	?	?
CC1(c2nnnn2-c2ccc3c(c2)OCCO3)CCC(=O)N1CCc1c[nH]c2ccccc12 (configuration not stated)	?	?	8%	0%	11	.
O=S(=O)(c1ccccc1C(F)(F)F)N1CCN(c2nc(-c3ccccc3)nc3ccccc23)CC1	?	13µM*	.	.	.	.
Cc1cccc(N2CCN(C(=O)c3ccc(CS(=O)c4cccc(Cl)c4)o3)CC2)c1C (configuration not stated)	0.82µM*	0.92µM*	.	.	.	.
Cc1cc(=O)oc2c3c(cc(OCC(=O)NCc4ccco4)c12)OC(C)(C)CC3	?	?	-5%	-5%	-14	-22%
COc1ccc(OC)c(/C=C/C(=O)N2CCCc3ccccc32)c1	-26%	?	-1%	-11%	-77*	?
CC(=O)c1c(C)[nH]c(C(=O)CSc2nnc(-c3ccco3)o2)c1C	?	15µM*	-4%	-1%	-23	?
Cc1ccc(S(=O)(=O)N2CCCC(C(=O)N3CCCc4ccccc43)C2)cc1 (configuration not stated)	21µM*	21µM*	-5%	-13%	9	-11%
Cc1cc(C)nc(-n2nc(C)cc2NC(=O)CN2CCc3ccccc3C2)n1	10µM*	23µM*	1.6µM*	?	23	3.7µM*
CCCN1C(=O)C2(c3ccccc31)c1c(oc3ccccc3c1=O)C(=O)N2CCO (configuration not stated)	-28%	-4%	.	.	.	.
CCNc1nc(NCC)nc(N(C)/N=C/c2ccco2)n1	1%	5%	0%	2%	10	-3%
O=C(CSCc1ccc(F)cc1)N1CCN(c2ccc(F)cc2)CC1	?	13µM*	-13%	1%	-14	-14%
Cc1ccc(C(=O)C2CCN(CC(=O)Nc3ccc4c(c3)OCCO4)CC2)cc1	-27%	?	-19%	-8%	-7	-1%
C[C@@]12C(=O)Nc3cc(Cl)ccc3C(=O)N1[C@H]1c3cc(Br)ccc3OC[C@@H]1[C@@H]2c1ccccc1	15µM*	23µM*	?	?	-23	?
O=C(C[n+]1ccccc1Br)c1ccc(Cl)cc1	?	14µM*	.	.	.	.
SMILES	TDP1 cell CPT	TDP1 cell noCPT	HT1080 IDH1KD tx	HT1080-NT tox	IL-1B inflam inh	ELG1 repair inh
CC(C)CNC(=O)C1(C)CCCN1C(=O)CCc1cccs1 (configuration not stated)	-17%	-6%	11%	6%	-7	.
O=C(Nc1cccnc1)c1ccc(-c2cc(Cl)ccc2Cl)o1	?	21µM*	0%	-6%	-16	?
CN(C)S(=O)(=O)c1ccc(C(=O)N2CCN(S(=O)(=O)c3ccc4c(c3)OCCO4)CC2)cc1	?	-16%	5%	1%	-9	.
COc1ccc(NC(=O)Nc2nnc(Cc3ccc(F)cc3)s2)cc1	-21%	26µM*	?	-42%	-14	?
O=C(N/N=C/c1ccc(Cl)cc1Cl)c1ccncc1	15%	0%	-1%	2%	-4	14%
CN(c1ccccc1)S(=O)(=O)c1ccc(C(=O)Nc2cccc(S(=O)(=O)N3CCOCC3)c2)cc1	7.3µM*	7.3µM*	-22%	-16%	-12	.
O=C(Nc1ccc(Cl)cn1)c1ccc(Br)c(S(=O)(=O)N2CCCCC2)c1	23µM*	?	16%	1%	-7	-4%
CCN(CC)S(=O)(=O)c1ccc(C(=O)NCCSc2c(-c3ccc(OC)cc3)[nH]c3ccccc23)cc1	7.3µM*	3.7µM*	.	.	.	.
CC(=O)c1ccc(NCC2COc3ccccc3O2)c([N+](=O)[O-])c1 (configuration not stated)	?	13µM*	-15%	-1%	24	?
CCCCC(=O)NC(c1cccc([N+](=O)[O-])c1)c1ccc2cccnc2c1O (configuration not stated)	3.7µM*	2.9µM*	?	?	91	.
Cc1nc2sc3c(c2c(=O)n1NC(=O)CCBr)CCCC3	18µM*	18µM*	-14%	-26%	-10	16%
CC(C)COC(=O)N(C)C[C@H]1OCc2cnnn2CCCC(=O)N([C@H](C)CO)C[C@@H]1C	-20%	13%	0%	-3%	14	.
CC(CCc1ccccc1)NC(=O)CNC(=O)c1cccs1 (configuration not stated)	-16%	9%	7%	0%	26	16%
CCc1cc(=O)oc2c3c(cc(OCC(=O)Nc4cccnc4)c12)OC(C)(C)CC3	?	15µM*	-20%	-1%	?	?
COc1ccc(CN2C[C@H]3CCCN3c3cc(Br)ccc3S2(=O)=O)cc1	2.1µM*	0.92µM*	2.6µM*	?	90	?
Cc1cccc(C)c1N(CC(O)Cn1c2ccccc2c2ccccc21)S(C)(=O)=O (configuration not stated)	?	?	?	?	-22	-13%
O=C(c1ccccc1)N1CCCc2ccccc21	-18%	?	2%	1%	15	1%
Cc1cccc(NC(=O)c2cn(-c3ccccc3)nc2-c2ccccc2)c1C	?	21µM*	.	.	.	.

Screening results from PubChem.
